Screening data: PubChem BioAssay, several laboratories
eIF4H FP inh: human eIF4H binding inhibitors, primary screen, translation initiation inhibitor project, biochemical, uHTS, fluorescence polarization; Eukaryotic translation initiation factor 4H (Homo sapiens), Q15056; eIF4H fluorescence polarization binding assay; inhibition, % at 35 µM; 0.94% of 290,000 active;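 note: calls also rest on retests at 20 µM and on dose response follow-up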
SUMO HTRF inh: inhibitors of in vitro SUMOylation cascade, primary screen, biochemical, HTRF, uHTS | SUMO-conjugating enzyme UBC9 (Homo sapiens), P63279 | HTRF SUMOylation assay, SAE1/SAE2 + UBC9 | inhibition, % at 35 µM | 0.36% of 290,000 active | AID 2006, 2009; in the data active = inhibition above about 50%, passing the limit was not always enough; inconclusive = no clear call, values can overlap the other calls
Target sequence (P63279 whole entry, looked up): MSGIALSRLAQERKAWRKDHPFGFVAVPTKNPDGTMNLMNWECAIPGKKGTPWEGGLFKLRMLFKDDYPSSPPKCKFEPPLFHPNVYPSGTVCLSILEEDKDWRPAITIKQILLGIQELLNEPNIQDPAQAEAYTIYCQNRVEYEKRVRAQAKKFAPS
PABP1 MLLE inh: inhibitors of PABP1 MLLE–PAM2 peptide binding, primary screen, biochemical, fluorescence polarization, FITC-PAM2, GST-MLLE | inhibition, % at 20 µM | 0.36% of 360,000 active | Polyadenylate-binding protein 1 (Homo sapiens), P11940 | AID 588489, 2011; in the data active = inhibition above about 35%, passing the limit was not always enough;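 note: plate controls were DMSO wells with GST-MLLE for no effect and wells lacking GST-MLLE protein for full effect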
Efflux pump mplx: inhibitors of Candida efflux pumps in yeast, primary screen, S. cerevisiae, Nile Red, multiplex. 0.44% of 330,000 active. inhibition, % at 10 µM. S. cerevisiae Candida pump triplex;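 active = plate passing quality check with inhibition over a set limit, or well fluorescence over plate mean plus 4 SD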;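 note: Nile Red retained in pooled yeast measured as flow cytometry median fluorescence; 0% = buffer negative control and 100% = Enniatin B positive control; higher means more Nile Red kept so more efflux inhibition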
ALR inh: inhibitors of human ALR sulfhydryl oxidase, primary screen, biochemical, H2O2 detection, HRP-luminol luminescence, single point | FAD-linked sulfhydryl oxidase ALR (Homo sapiens), P55789 | purified ALR, DTT oxidation | inhibition, % (concentration not given with the values) | 3.8% of 290,000 active;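 active = mean replicate inhibition above about 79%, with every replicate also reaching it, limit read from the data; inconclusive = only one of the two criteria met; inactive = mean below limit and not every replicate reaching it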
Target sequence (P55789 whole entry, looked up): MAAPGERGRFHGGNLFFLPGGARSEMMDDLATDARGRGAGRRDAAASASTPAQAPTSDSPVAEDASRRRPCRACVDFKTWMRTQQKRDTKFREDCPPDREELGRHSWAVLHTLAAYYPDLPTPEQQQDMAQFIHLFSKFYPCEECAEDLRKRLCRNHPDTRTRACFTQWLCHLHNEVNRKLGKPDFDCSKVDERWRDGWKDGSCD
PABP polyA inh: PABP poly(A) RNA binding inhibitors, primary screen, biochemical, fluorescence polarization, uHTS | 1% of 290,000 active | AID 2014, 2009 | Polyadenylate-binding protein 1 (Homo sapiens), P11940 | inhibition, % at 35 µM;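 note: calls also rest on retests at 20 µM and on dose response follow-up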
The depositor's hits bear a star; ? = inconclusive; / = not tested or not shown; + = active, no number. Hits are enriched below; roughly 4.7% of the tested compounds scored in any of these assays. Unless noted, the rule behind the calls is not given here.

SMILES | eIF4H FP inh | SUMO HTRF inh | PABP1 MLLE inh | Efflux pump mplx | ALR inh | PABP polyA inh
COc1cc(/C=C/C(=O)OCC(=O)Nc2c(C)n(C)n(-c3ccccc3)c2=O)cc(OC)c1OC | / | / | -4 | 0 | / | /
COc1ccc(OCc2cc(-c3ccc(Cl)cc3)no2)cc1 | -6 | 2 | 4 | 0 | -17 | 4
O=C(CSc1ccccc1)NC1=NCCS1 | -6 | 2 | -8 | 0 | -8 | 3
CCc1ccc(C(=O)NC(=S)Nc2ccc(N3CCOCC3)cc2)cc1 | -1 | -6 | 40* | 0 | -6 | 2
CCCOc1ncnc2c1[nH]c1ccccc12 | 11 | 9 | -2 | 0 | 3 | 5
CCc1nnc(NC(=O)CSc2nnc(CNc3ccc(Cl)cc3)o2)s1 | -2 | 20 | 16 | 0 | 99* | -4
Cc1cc(C(=O)O)ccc1-c1ccc(/C=C2\SC(=O)N(CC(=O)Nc3ccc4c(c3)OCO4)C2=O)o1 | ? | 82* | -100 | 0 | -16 | ?
CN(Cc1c(C(=O)N/N=C/c2ccccc2)nnn1-c1nonc1N)c1ccccc1 | 3 | -20 | -5 | 0 | 0 | 5
C=CCn1c(SCC(=O)Nc2nc3ccccc3s2)nc(O)c(CC)c1=O | 58 | 2 | 7 | 0 | 99* | 30
O=C(NC(=S)Nc1ccccc1C(=O)O)c1cncc(Br)c1 | -15 | 2 | 20 | 0 | / | 10
O=C(CNS(=O)(=O)c1ccc(Cl)c(C(F)(F)F)c1)NC1CCCCCC1 | / | / | 1 | 0 | / | /
CS(=O)(=O)/C(C#N)=C/c1cccn1S(=O)(=O)c1ccccc1 | -8 | -3 | -2 | 0 | / | -8
C[C@@H]1CN([C@@H](C)CO)C(=O)CCCn2nncc2CO[C@H]1CN(C)C(=O)Nc1ccccc1F | / | / | 8 | / | / | /
CC=CCn1c(SCc2ccccc2)nc2c1c(=O)[nH]c(=O)n2C | / | / | 43* | / | / | /
COCCNC(=O)C1=C(N)C(C(=O)Nc2ccc(C)c(S(=O)(=O)N3CCCCC3)c2)SC1=Nc1ccc(C)cc1C (stereo unspecified) | 3 | 8 | -8 | 0 | 6 | 7
Nn1c(SCC(=O)Nc2ccc(N3CCOCC3)cc2)nnc1-c1ccccc1F | / | / | 3 | 0 | 99* | /
CC(=O)Nc1ccc(NC2CCCCC2NS(=O)(=O)c2ccc(Cl)cc2)cc1 (stereo unspecified) | -13 | -2 | 2 | 0 | 99* | -6
CCCCCCCn1c2c(c(=N)c3ccccc31)CCC2 | -4 | 18 | -99 | 0 | -8 | 62*
COc1ccc(O)c(/C=N/Nc2nc3ccccc3[nH]2)c1 | 1 | 9 | -2 | 0 | 99* | 3
COc1ccc(CCN2C(=O)NC(NS(=O)(=O)c3ccccc3)(C(F)(F)F)C2=O)cc1OC (stereo unspecified) | 1 | 1 | 3 | 0 | / | 4
CCOc1ccc(NC(=O)CCN2C(=S)NC(C)(C)CC2C)cc1 (stereo unspecified) | 5.7* | -11 | -49 | 0 | -3 | 75*
CC[n+]1c(-c2ccccc2)csc1Nc1c(C)n(C)n(-c2ccccc2)c1=O | -11 | -12 | 1 | 0 | 99* | -5
CN(C)CCCNCCCNC(=O)/C=N/O | 6 | 3 | -7 | 0 | 1 | 12
O=C(Nc1cccc([N+](=O)[O-])c1)c1cnccn1 | 17 | 9 | 16 | 0 | -3 | -5
CC1CN(C(=O)CCC(=O)N2CCOCC2)c2ccccc2O1 (stereo unspecified) | -2 | 21 | 3 | 0 | -1 | -13
SMILES | eIF4H FP inh | SUMO HTRF inh | PABP1 MLLE inh | Efflux pump mplx | ALR inh | PABP polyA inh
COc1ccc(CCC(=O)NCCNC(=O)CCc2ccc(OC)cc2)cc1 | -6 | 10 | -1 | 0 | -18 | 4
CCN(CC)c1ccc(NC(=O)C2=CC=CN3CCS(=O)(=O)N=C23)cc1 | / | / | -32 | 0 | 99* | /
CCCCNC(=O)CC1N=C2c3ccccc3N=C(SCC(=O)Nc3cccc(C)c3)N2C1=O (stereo unspecified) | 0 | -23 | 2 | 0 | 98* | 0
COc1ccccc1N1CCN(Cc2cc(=O)n3ccsc3n2)CC1 | 2 | 2 | 1 | 0 | 90* | 6
COc1cccc(CNn2cnnc2)c1O | -12 | 18 | 4 | 0 | 85* | -1
O=C(CSc1nc(CCC2CCCC2)nc2ccccc12)NCc1ccc2c(c1)OCO2 | -2 | 37 | 29 | 0 | 100* | -4
Clc1ccc(CN2C3=NCCN3c3ccccc32)cc1Cl | -10 | 14 | -1 | 0 | 98* | -6
Cc1cccc2cc(C3CC(c4ccco4)=NN3C(=O)CCC(=O)O)c(Cl)nc12 (stereo unspecified) | 56* | 5 | -9 | 0 | 40 | 7
COc1ccc(/C=N/NC(=O)Cn2c(Cc3ccc(OC)c(OC)c3)nc3ccccc32)cc1 | + | -2 | 4 | 0 | -21 | 76*
CC(/C=N/n1c(-c2ccco2)n[nH]c1=S)=C\c1ccco1 | 106 | 64* | -14 | 0 | 69 | -4
Cc1ccc(OCC(O)CN2CCN(c3ccccc3)CC2)cc1 (stereo unspecified) | 0 | 10 | -15 | 0 | -2 | -9
CC(OC(=O)COc1ccccc1[N+](=O)[O-])C(=O)Nc1ccc(N2CCOCC2)cc1 (stereo unspecified) | -6 | 24 | 6 | 0 | 76* | -7
COc1cc(-c2n[nH]c(=S)n2/N=C/c2cccn2C)cc(OC)c1OC | -2 | -3 | -24 | 0 | 97* | 2
COc1ccccc1NS(=O)(=O)c1cccc(C(=O)N/N=C/c2c(CO)cnc(C)c2O)c1 | / | / | -44 | 0 | 25 | /
Cc1ccc(-c2nc(CS(=O)CC(=O)NCCCN3CCN(Cc4ccccc4)CC3)c(C)o2)cc1 (stereo unspecified) | / | / | 9 | 0 | 99* | /
C[C@H](NS(=O)(=O)c1ccc2c(c1)OCCCO2)C(=O)N1CCN(Cc2ccc(C#N)cc2)CC1 | / | / | 10 | 0 | -8 | /
N#Cc1cccc(NC(=O)CSc2nnc(C3CC3)n2C2CC2)c1 | / | / | -19 | 0 | -4 | /
CC1(C(=O)NCc2ccccc2Br)CCN1C(=O)C1(c2ccc(Cl)cc2)CC1 (stereo unspecified) | / | / | 10 | / | / | /
Nc1ccc(-c2nc3ccc(N)cc3[nH]2)cc1 | -14 | 66* | -14 | 0 | 98* | ?
